In PubChem BioAssay AID493169 (National Center for Advancing Translational Sciences (NCATS), 2011):
Inconclusive results are not listed. Where a call stands in place of a potency, no number is given. Activity calls are given as the source filed them. The call rests on the fitted dose curve; in most records, active means well fitted inhibition curve with a large enough effect; inconclusive means small, poorly fitted or top-dose-only effect; inactive means flat fitted curve, though single readings scatter.

Experiment: CHOP2 Reporter Counterscreen Assay for Inhibitors of Ubiquitin-specific Protease USP2a;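 further: activated enterokinase alone at 50 pM in a cell-free format rather than USP2a or CHOP2; nearly all actives have a fitted effect of over 55% in size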
Outline: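 Cell-free counterscreen with pre-activated enterokinase alone (50 pM final) in 20mM Tris-HCl pH 8.0, 2mM CaCl2, 2mM beta-mercaptoethanol, 0.05% CHAPS; compound preincubation 30 min RT, reporter substrate 25nM final, fluorescence read after 10 min (Ex 485/Em 531).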
Potency means the concentration at half of the fitted maximal effect.

Compound	Potency
Cn1c(C(=O)NCCCN2CCN(c3ccccc3F)CC2)cc2c(=O)n(C)c3ccccc3c21	inactive
COc1ccccc1C(=O)N1CCN=C1SC	inactive
COc1cccc(C(=O)NCc2ccc3[nH]c(C)cc3c2)c1	inactive
CCC(C)c1ccc(O)c(N)c1 (stereo not given)	inactive
CN(C)S(=O)(=O)c1cccc(NC(=S)NNC(=O)c2cc3ccccc3cc2O)c1	inactive
C#CCOCCOCCOCCNc1nc(N2CCN(C(=O)CCCCCCCCCCNC(=O)Cn3cc(C[C@@H](C)O)nn3)CC2)nc(N2CCN(C(=O)CCCCCCCCCCNC(=O)[C@@H]([C@H](C)CC)n3cc(CCCCCN)nn3)CC2)n1	5.62 µM (active)
CN(C)S(=O)(=O)c1ccc(C(=O)NCCN=C2NS(=O)(=O)c3ccccc32)cc1	inactive
C#CCOCCOCCOCCNc1nc(N2CCN(C(=O)CCCCCCCCCCNC(=O)[C@H]([C@@H](C)CC)n3cc(CCCCCN)nn3)CC2)nc(N2CCN(C(=O)CCCCCCCCCCNC(=O)[C@H](CCCCN)n3cc(CCCC(=O)O)nn3)CC2)n1	7.94 µM (active)
C[C@H](CO)N1C[C@H](C)[C@@H](CN(C)S(=O)(=O)c2cccs2)Oc2c(NC(=O)Nc3ccc4c(c3)OCO4)cccc2C1=O	inactive
CC(C)CC(=O)Nc1cccc(-c2nc3ccccc3o2)c1	inactive
O=C1CC(c2ccc(Cl)cc2)SC(N(c2ccccc2)c2ccccc2)=N1 (stereo not given)	inactive
CCCCCCCC/C=C\CCCCCCCC(=O)NCCc1ccc(O)c(O)c1	inactive
CNc1cccccc1=S	inactive
O=C(Nc1nnc(-c2ccco2)s1)C1CCCCC1	inactive
CC(C)N(C(=O)c1sc2cc([N+](=O)[O-])ccc2c1Cl)C(C)C	inactive
COc1ccc(OC)c(Nc2ccc(Nc3cc(OC)ccc3OC)nn2)c1	inactive
C=CCn1c(O)c(C(CC)=NCCN2CCOCC2)c(=O)[nH]c1=O	inactive
COCCn1c(CN(Cc2ccccc2)Cc2ccccc2)nc2c1c(=O)n(C)c(=O)n2C	inactive
Cc1ccc(NC(=O)Cn2nc(C)c3ccccc3c2=O)cc1F	inactive
O=C(c1ccc([N+](=O)[O-])cc1)N(Cc1ccc(Cl)cc1)N1C(=O)CCCC1=O	inactive

Compound	Potency
CN=c1scc(-c2ccccc2F)n1/N=C/c1ccc(O)c(O)c1O	10 µM (active)
Cc1ccc(C(=O)N/C(=C/c2cccs2)C(=O)NCc2ccco2)cc1	inactive
COc1ccc(CCNC(=O)Cc2cc(=O)[nH]c(=O)[nH]2)cc1OC	inactive
O=C1CCCC2=C1C(c1ccco1)Nc1ccc3ccccc3c12 (stereo not given)	7.94 µM (active)
O=C(CSc1ncn[nH]1)Nc1ccc(Br)cc1F	inactive
CCOC(=O)c1c(NC(C)=O)sc2c1CCCNC2=O	inactive
O=S(=O)(Nc1cccc(-c2cn3c(n2)SCC3)c1)c1ccc(F)cc1F	inactive
COc1ccc(Cl)cc1C(=O)Nc1cccc(-c2ccc3nncn3n2)c1	10 µM (active)
CCC/C(O)=C1\C(=O)CC(C)(C)CC1=Nc1ccc(OC)cc1OC	inactive
CC(=O)c1ccc(NC(=O)CC(NCCC2=CCCCC2)C(=O)O)cc1 (stereo not given)	inactive
COc1cc(C)ccc1OCCOc1cc(C)ccc1Cl	inactive
O=C(Nc1ccncc1)c1ccc(S(=O)(=O)Nc2ccccc2)cc1	3.55 µM (active)
CC(C)n1nc(C(=O)Nc2ccccc2N2CCOCC2)c2ccccc2c1=O	inactive
Nc1ccc2nc(-c3ccc(N)c(Cl)c3)[nH]c2c1	inactive
Cc1nc2ccccc2c2oc(C(=O)NCCN3CCN(C)CC3)cc12	inactive
N#Cc1c(SCC(=O)Nc2nc3ccccc3s2)sc2c(O)cc(=O)[nH]c12	10 µM (active)
O=C(NC1CCCC1)C1C2C=CC(C2)C1C(=O)N1CCOCC1 (stereo not given)	inactive
Cc1ccc(S(=O)(=O)N2[C@@H](c3ccc(C(C)(C)C)cc3)C(C(=O)O)=CC[C@H]2c2ccc(Cl)cc2)cc1	10 µM (active)
O=C(Nc1nc(-c2ccco2)c(-c2ccco2)s1)c1ccc(F)cc1F	10 µM (active)
CCn1c(=O)c(C(=O)Nc2ccccc2S(N)(=O)=O)c(O)c2ccccc21	11.2 µM (active)
